# The source made the active and inactive calls.
# Key:
# [1] = optical density shifts of acrAB sulA E. coli – strain DRC41, OD650, 48 h, E. coli filamentation inducer project, primary screen (AID 1152); conditions: higher = more signal, called active from +8 up or from −8 down;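 also: E. coli MC1000 strain DRC41 lacking acrAB efflux pump and sulA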
# [2] = probe aLefty1 binding on compound microarray – biochemical, small-molecule microarray, 635/667 nm fluorescence, primary screen (AID 1153); conditions: higher = more signal;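 also: score merges spot fluorescence with signal-to-noise ratio from the scanned slide images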
# [3] = plasmodial surface anion channel blockers, osmotic lysis – cell-based, P. falciparum Indochina, OD700, 1 h, primary screen (AID 1154); conditions: P. falciparum Indochina infected RBC osmotic lysis, higher = more signal, called active from +8 up or from −8 down
# [4] = plasmodial surface anion channel blockers, osmotic lysis – cell-based, P. falciparum Indochina, OD700, 2 h, primary screen (AID 1155);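 also: lysis reports solute entry through the parasite surface anion channel PSAC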; conditions: P. falciparum Indochina infected erythrocytes, higher = more signal, called active from +8 up or from −8 down
# [5] = changes in parasitized red cell lysis, either direction – P. falciparum Indochina, OD700, 3 h, PSAC antagonist project, primary screen (AID 1156); conditions: P. falciparum-infected erythrocytes, osmotic lysis, higher = more signal, called active from +8 up or from −8 down
# [6] = plasmodial surface anion channel blockers, osmotic lysis – cell-based, P. falciparum Indochina, OD700, 18 h, primary screen (AID 1157); conditions: P. falciparum Indochina infected erythrocytes, osmotic lysis OD700, 18 h; higher = more signal, called active from +8 up or from −8 down
# [7] = S6 kinase pathway phospho-S6 level changes – cell-based, A549, cytoblot, luminescence, serum-stimulated, primary screen (AID 1158); conditions: 5 h, higher = more signal;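 also: serum-stimulated A549 lung adenocarcinoma cells; signal is phosphorylated S6 detected by cytoblot immunostaining with HRP secondary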
# [8] = target: NADPH oxidase 2 (Homo sapiens) (UniProt P04839); assay: compounds shifting NOX2 Amplex Red fluorescence – cell-based, HEK293-NOX2, PMA-stimulated, NOX inhibitor project, primary screen (AID 1159); conditions: 45 min, higher = more signal, called active from +8 up or from −8 down; also: test concentration not given here
# Sequence of NADPH oxidase 2 (Homo sapiens) (P04839 whole entry, looked up): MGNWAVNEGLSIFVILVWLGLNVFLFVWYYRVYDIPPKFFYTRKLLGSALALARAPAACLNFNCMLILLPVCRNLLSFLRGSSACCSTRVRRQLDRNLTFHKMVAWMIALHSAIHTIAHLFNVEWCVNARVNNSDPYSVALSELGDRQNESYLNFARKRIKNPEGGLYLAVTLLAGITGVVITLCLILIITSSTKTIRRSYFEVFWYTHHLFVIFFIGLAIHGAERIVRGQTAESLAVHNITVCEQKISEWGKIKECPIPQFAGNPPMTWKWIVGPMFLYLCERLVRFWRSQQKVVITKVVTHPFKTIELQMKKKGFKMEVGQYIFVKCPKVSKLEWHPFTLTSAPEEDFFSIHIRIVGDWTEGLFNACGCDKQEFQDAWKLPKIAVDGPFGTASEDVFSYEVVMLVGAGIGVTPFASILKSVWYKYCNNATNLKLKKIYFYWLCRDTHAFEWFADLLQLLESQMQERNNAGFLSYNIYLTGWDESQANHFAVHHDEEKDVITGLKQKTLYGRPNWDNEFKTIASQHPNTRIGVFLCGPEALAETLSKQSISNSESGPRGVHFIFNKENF
# [9] = target: NADPH oxidase 4 (Homo sapiens) (UniProt Q9NPH5); assay: compounds shifting NOX4 Amplex Red fluorescence – cell-based, HEK293-NOX4, tetracycline-induced, NOX inhibitor project, primary screen (AID 1160); conditions: HEK293-NOX4, Amplex Red H2O2 fluorescence, 45 min; higher = more signal, called active from +8 up or from −8 down
# Sequence of NADPH oxidase 4 (Homo sapiens) (Q9NPH5 whole entry, looked up): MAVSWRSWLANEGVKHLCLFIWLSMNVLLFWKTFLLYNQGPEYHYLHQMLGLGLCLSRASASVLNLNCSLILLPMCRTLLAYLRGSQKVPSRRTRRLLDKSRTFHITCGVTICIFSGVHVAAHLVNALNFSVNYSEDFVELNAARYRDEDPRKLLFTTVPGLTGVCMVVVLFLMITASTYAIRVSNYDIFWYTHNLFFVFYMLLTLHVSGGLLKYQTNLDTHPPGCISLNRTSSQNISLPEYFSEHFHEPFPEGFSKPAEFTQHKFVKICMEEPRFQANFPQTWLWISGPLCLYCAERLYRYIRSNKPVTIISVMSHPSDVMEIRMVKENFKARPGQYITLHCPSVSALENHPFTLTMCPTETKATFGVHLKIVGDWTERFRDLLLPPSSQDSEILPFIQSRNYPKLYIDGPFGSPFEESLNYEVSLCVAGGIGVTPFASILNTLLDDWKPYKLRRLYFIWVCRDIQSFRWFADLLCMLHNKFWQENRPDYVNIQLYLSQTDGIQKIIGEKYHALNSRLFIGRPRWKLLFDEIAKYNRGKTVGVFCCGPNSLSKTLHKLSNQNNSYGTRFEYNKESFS
# [10] = target: NADPH oxidase 5 (Homo sapiens) (UniProt Q96PH1); assay: compounds shifting NOX5 Amplex Red fluorescence – cell-based, HEK293-NOX5, NOX inhibitor project, primary screen (AID 1161); conditions: HEK293-NOX5, ionomycin, 45 min, higher = more signal
# Sequence of NADPH oxidase 5 (Homo sapiens) (Q96PH1 whole entry, looked up): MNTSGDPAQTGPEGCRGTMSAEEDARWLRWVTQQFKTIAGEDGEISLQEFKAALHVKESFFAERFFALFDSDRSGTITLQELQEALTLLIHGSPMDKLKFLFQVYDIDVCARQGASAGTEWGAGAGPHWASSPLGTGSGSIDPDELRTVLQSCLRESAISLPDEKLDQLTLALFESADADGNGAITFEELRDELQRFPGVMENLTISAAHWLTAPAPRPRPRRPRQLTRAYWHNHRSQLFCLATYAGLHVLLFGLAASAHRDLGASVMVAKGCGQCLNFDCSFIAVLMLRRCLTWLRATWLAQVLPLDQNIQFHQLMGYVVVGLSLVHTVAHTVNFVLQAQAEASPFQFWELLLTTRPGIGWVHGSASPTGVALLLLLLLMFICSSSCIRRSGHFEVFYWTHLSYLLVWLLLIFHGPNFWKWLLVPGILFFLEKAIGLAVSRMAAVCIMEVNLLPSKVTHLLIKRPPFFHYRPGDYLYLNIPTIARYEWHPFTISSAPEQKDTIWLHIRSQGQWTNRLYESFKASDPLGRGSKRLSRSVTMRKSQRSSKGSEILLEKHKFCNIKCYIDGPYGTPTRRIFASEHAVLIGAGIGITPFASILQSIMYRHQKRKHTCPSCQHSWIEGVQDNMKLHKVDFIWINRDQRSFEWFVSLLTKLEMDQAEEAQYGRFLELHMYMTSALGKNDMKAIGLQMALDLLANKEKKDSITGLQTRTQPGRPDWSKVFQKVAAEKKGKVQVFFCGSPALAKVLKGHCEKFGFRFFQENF
Structure (SMILES),z-score [1],composite z-score [2],z-score [3],z-score [4],z-score [5],z-score [6],z-score [7],z-score [8],z-score [9],z-score [10]
O=C1CCCC=C1C(O)C1CCCCC1 (stereo not given),0.411 (inactive),-0.312,-0.0549 (inactive),0.494 (inactive),-0.663 (inactive),0.0748 (inactive),-0.178,1.46 (inactive),-0.419 (inactive),-0.928
COc1ccc(O[C@H]2C=C[C@@H](c3ccccc3)O[C@@H]2COC(=O)CCC(C)=NOC[C@@H](O)COCc2ccco2)cc1,-1.45 (inactive),-1.43,6.71 (inactive),-1.05 (inactive),0.382 (inactive),-2.06 (inactive),1.18,-3.53 (inactive),-0.876 (inactive),-4.55
COCCNC(=O)OCC1CCCC2(CC(OC(=O)NCc3cccc4ccccc34)CC(CCC(=O)N[C@@H](C)C(=O)OC)O2)O1 (stereo not given in full),0.434 (inactive),-0.198,-1.58 (inactive),-0.523 (inactive),-1.28 (inactive),0.174 (inactive),-0.582,-0.155 (inactive),1.49 (inactive),2.08
Cc1cc2c(nc1C)CCCCN2CC(O)CN1CCCc2nc(-c3ccc(Br)cc3)ccc21 (stereo not given),0.453 (inactive),0.345,4.88 (inactive),0.0477 (inactive),0.0577 (inactive),0.148 (inactive),0.75,1.88 (inactive),0.175 (inactive),0.616
COc1cccc([C@H]2Oc3ccc(OC)cc3C(=NOCC[C@@H]3C=C[C@H](OC(C)=O)[C@@H](COC(C)=O)O3)[C@@H]2O)c1,-1.05 (inactive),-0.18,1.16 (inactive),0.236 (inactive),-0.125 (inactive),0.416 (inactive),-1.04,0.511 (inactive),1.03 (inactive),-0.14
CCOC(=O)[C@H](CC(C)C)NC(=O)CCC1CC(OC(=O)NCCc2ccc(F)cc2)CC2(CCCC(COC(=O)NCc3cccc4ccccc34)O2)O1 (stereo not given in full),-0.14 (inactive),-0.147,15.2 (active),3.27 (inactive),-1.34 (inactive),0.344 (inactive),0.927,0.135 (inactive),0.378 (inactive),-0.0307
C=CC[C@@H]1C=C[C@H](ON=C(C)CCN2CCCc3nc(C)c(C)cc32)[C@@H](CO)O1,0.579 (inactive),0.97,3.7 (inactive),0.327 (inactive),0.206 (inactive),0.562 (inactive),-1.04,-0.297 (inactive),-0.0344 (inactive),-0.473
COC(=O)[C@H](C)NC(=O)CCC1CC(OC(=O)NCc2cccc3ccccc23)CC2(CCCC(COC(=O)NCc3cccc(C(F)(F)F)c3)O2)O1 (stereo not given in full),-0.356 (inactive),0.0794,1.35 (inactive),-0.871 (inactive),0.339 (inactive),-1.23 (inactive),1.1,0.352 (inactive),-0.179 (inactive),0.0278
CC(=O)OC[C@H]1O[C@H](CC=NO[C@@H](C)c2cc(-c3c(C)cc(C)cc3C)no2)C=C[C@@H]1OC(C)=O,0.11 (inactive),-0.101,2.12 (inactive),0.629 (inactive),1.12 (inactive),0.343 (inactive),-0.194,-1.27 (inactive),-0.444 (inactive),-2.99
COC(=O)CC=C[C@@H](C)[C@@H](C=NOC(C)CN1CCCCc2nc(C)c(C)cc21)NS(=O)(=O)c1ccc(C)cc1 (stereo not given in full),0.599 (inactive),0.236,-0.193 (inactive),0.36 (inactive),0.151 (inactive),0.0733 (inactive),-0.134,-0.397 (inactive),0.339 (inactive),0.266
CC1(C)O[C@H]2OC([C@H](O)CON3C(=O)c4ccccc4C3=O)[C@H](O)[C@H]2O1 (stereo not given in full),0.336 (inactive),-0.352,-0.36 (inactive),-0.215 (inactive),-0.356 (inactive),-0.266 (inactive),-0.339,0.821 (inactive),0.146 (inactive),0.145
COC(=O)[C@@H]1CC[C@H](C)[C@@H](c2ccc(C)cc2)N1C(=O)c1ccc(C=NO[C@@H](C)c2cc(-c3c(C)cc(C)cc3C)no2)cc1,0.934 (inactive),-0.242,1.12 (inactive),0.804 (inactive),0.894 (inactive),0.662 (inactive),0.677,0.564 (inactive),0.945 (inactive),0.406
O=C1C=C[C@@H](O)[C@@H]2[C@@H]3C(=O)N(Cc4ccc5c(c4)OCO5)C(=O)[C@@H]3CC[C@@H]12,0.038 (inactive),-0.0061,1.26 (inactive),-0.0262 (inactive),-0.556 (inactive),0.379 (inactive),0.182,1.41 (inactive),-1.55 (inactive),-0.372
CC(C)CON=C1C[C@@H](O)[C@@H](O)[C@@H]2[C@@H]3C(=O)N(C(C)(C)C)C(=O)[C@@H]3CC[C@@H]12,-1.53 (inactive),-0.268,0.778 (inactive),-0.692 (inactive),0.695 (inactive),-2.29 (inactive),1.13,0.571 (inactive),-0.75 (inactive),-2.22
CO[C@H]1COC(=O)[C@H](CCSC)NC(=O)CC=C[C@@H](C)[C@H](OC)COC(=O)[C@@H](OCc2ccccc2)C=C[C@@H]1C,0.319 (inactive),-0.173,0.463 (inactive),0.191 (inactive),1.17 (inactive),0.367 (inactive),-0.378,0.167 (inactive),0.25 (inactive),-0.911
CC(C)(C)N1C(=O)[C@H]2[C@H]3[C@H](O)[C@H](O)CC(=NOC[C@@H](O)COCc4ccco4)[C@@H]3CC[C@H]2C1=O,0.0978 (inactive),0.211,0.693 (inactive),-0.335 (inactive),-0.222 (inactive),-0.261 (inactive),-0.151,0.725 (inactive),-1.96 (inactive),-0.279
CC(CCN1CCc2nc(-c3ccccc3)c(-c3ccccc3)cc2C1)=NO[C@H](C)c1cn([C@H](CO)Cc2ccccc2)nn1,-1.52 (inactive),0.057,1.6 (inactive),0.147 (inactive),1.16 (inactive),0.293 (inactive),-0.746,-4.57 (inactive),-0.31 (inactive),-1.75
COc1cccc([C@H]2Oc3ccc(OC)cc3C(=NO[C@@H](C)c3cc(-c4c(C)cc(C)cc4C)no3)[C@@H]2O)c1,-1.74 (inactive),-0.0061,5.05 (inactive),1.38 (inactive),-0.0548 (inactive),0.907 (inactive),-0.902,0.314 (inactive),0.21 (inactive),-0.577
COc1ccc(COC(=O)NN=C2C[C@@H](O)[C@@H](O)[C@@H]3[C@@H]4C(=O)N([C@@H](C)c5ccccc5)C(=O)[C@@H]4CC[C@@H]23)cc1,0.774 (inactive),-0.102,0.823 (inactive),-0.119 (inactive),-0.667 (inactive),-0.0631 (inactive),-0.339,-0.247 (inactive),1.01 (inactive),-0.0473
CCOC(=O)[C@H](Cc1ccccc1)NC(=O)CCC1CC(OC(=O)NCc2ccc3c(c2)OCO3)CC2(CCCC(COC(=O)NCCc3ccc(Cl)cc3)O2)O1 (stereo not given in full),-0.393 (inactive),-0.281,1.44 (inactive),-0.0302 (inactive),-0.249 (inactive),-0.741 (inactive),1.51,-0.194 (inactive),0.396 (inactive),1.63
C=CC[C@@H]1C=C[C@H](ON=C2C[C@@H](O)[C@@H](O)[C@@H]3[C@@H]4C(=O)N(CC)C(=O)[C@@H]4CC[C@@H]23)[C@@H](CO)O1,-0.887 (inactive),-0.208,-0.146 (inactive),-1.65 (inactive),1.55 (inactive),-1.74 (inactive),0.525,-0.284 (inactive),-0.621 (inactive),-2.07
CC(=O)OC[C@H]1O[C@H](CC=NO[C@H](C)c2cn([C@@H]3COC[C@H]3O)nn2)C=C[C@@H]1OC(C)=O,-0.676 (inactive),-0.27,-0.279 (inactive),-1.7 (inactive),-0.115 (inactive),-1.7 (inactive),1.22,-1.01 (inactive),0.127 (inactive),0.0052
CC(C)[C@@H](OCc1ccccc1)[C@H](C)C=NO[C@@H](C)c1cn([C@H](CO)Cc2ccccc2)nn1,0.502 (inactive),0.086,1.82 (inactive),-0.246 (inactive),-0.038 (inactive),0.245 (inactive),-0.78,-1.07 (inactive),-0.046 (inactive),-0.543
CC(C)CON=C1C[C@@H](O)[C@@H](O)[C@@H]2[C@@H]3C(=O)N(c4ccc(F)cc4F)C(=O)[C@@H]3CC[C@@H]12,-0.177 (inactive),-0.0984,1.3 (inactive),-0.913 (inactive),-0.116 (inactive),-2.29 (inactive),-0.164,-1.11 (inactive),-1.87 (inactive),-3.22

# Reference: PubChem BioAssay
